# HCMV antiviral – blocks human cytomegalovirus replication. HFF cells, HCMV-luciferase reporter, 72 h; active compounds read low. activity change, negative = inhibition, % at 57.5 µM. 4.5% of 410,000 active. AID 1259415; in the data active = activity change below about -60%; inconclusive = no clear call, values can overlap the other calls; inactive = above about -39%
#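 Inhibition of viral replication was scored as loss of reporter luminescence in HFFs infected with HCMV-luciferase (MOI 1 PFU/cell) for 72 h; compounds tested at 2 doses, normalized to buffer and Salinomycin controls.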
# Vaccinia mCherry – inhibitors of vaccinia virus infection (mCherry reporter signal); Vaccinia virus mCherry reporter infection, fluorescence; AID 720579; 0.63% of 310,000 active; Potency, µM (series often up to 36.5 µM), inactives show at the highest dose activity change, negative = inhibition, usual class: inhibitors; calls by dose curve; tested in A549 cells; also: potency is read from the fitted curve at half-maximal effect; nearly all actives have a fitted effect of over 35% in size
# FMDV inh – antivirals against foot and mouth disease virus | FMDV antiviral cell-based qHTS | Potency, µM (top dose mostly 57.9 µM), without a hit: top-dose activity change, negative = inhibition, hits mostly inhibitors | 1.2% of 410,000 active | AID 1159524; calls by dose curve; tested in HEK293T cells; also: read-out not given here; potency is read from the fitted curve at half-maximal effect; nearly all actives have a fitted effect of over 45% in size
# Lassa entry inh – inhibitors of Lassa virus binding or cell entry; Lassa virus pseudotype entry inhibition, cell reporter; Potency, µM (top dose mostly 37.9 µM), for inactives: at the highest dose activity change, negative = inhibition, hits mostly inhibitors; 1.2% of 300,000 active; AID 540256; calls by dose curve; tested in HEK293 cells; also: potency is read from the fitted curve at half-maximal effect; nearly all actives have a fitted effect of over 50% in size
# MARV entry inh – blocks Marburg virus binding to or entry into cells; Marburg virus pseudotyped entry inhibition, cell reporter; Potency, µM (series often up to 37.8 µM), for inactives: at the highest dose activity change, negative = inhibition, most hits filed as inhibitors; 1.8% of 300,000 active; AID 540276; calls by dose curve; tested in HEK293 cells; also: potency is read from the fitted curve at half-maximal effect
# VACV Venus inh – vaccinia inhibition (Venus reporter); Vaccinia virus Venus reporter expression, fluorescence; Potency, µM (doses to about 36.5 µM), for inactives: at the highest dose activity change, negative = inhibition, actives largely listed as inhibitors; 0.46% of 330,000 active; calls by dose curve; tested in A549 cells; also: potency is read from the fitted curve at half-maximal effect; nearly all actives have a fitted effect of over 30% in size
# * = called active by the depositor; i = inactive; ? = inconclusive; . = no result given; ! = not confirmed by another sample; [ ] = another dose, or the depositor's remark. Most compounds without a hit are left out; they make up all but 6.5% or so of the library. % is scaled to controls: 0 for no effect and ±100 for the full control effect.
SMILES,HCMV antiviral,Vaccinia mCherry,FMDV inh,Lassa entry inh,MARV entry inh,VACV Venus inh
CCOC(=O)c1ccc(NC(=O)C2CCCN(c3ccc(Sc4ccc(C)cc4)nn3)C2)cc1 (configuration not stated),-20,-20%,11%,6.3µM*,?,-19%
CN(CC(=O)Nc1c(Cl)cccc1Cl)C(=O)Cc1ccsc1,0,-20%,-9%,-10%,7%,-8%
O=C(Nc1ccc2nc(SCC(=O)N3CCOCC3)sc2c1)c1ccc(Br)cc1,-4,-12%,?,1%[46.1 µM],?,-13%
CCc1ccc(-c2nn(CC(=O)Nc3ccccc3)c3c2cnc2ccc(F)cc23)cc1,56,2%,58%,16%[46.1 µM],.,4%
COc1cc(C2C3=C(Nc4ncnn42)c2ccccc2CC3)cc(OC)c1OC (configuration not stated),-89*,.,8%,?,0.73µM*!,.
COc1ccc(NC(=O)C(=O)NCCc2csc3nc(-c4ccccc4F)nn23)cc1OC,25,-6%,-8%,-6%[46.1 µM],.,1%
COc1ccccc1N1CCN(C2=Nc3cccc4cccc2c34)CC1,-6,-9%,-32%,?,6.3µM*,-7%
O=C(NCC1CCC2(CCN(Cc3ccccc3O)CC2)O1)C1CCCO1 (configuration not stated),.,-10%,-8%,.,.,-3%
O=C(NCCCc1nc2ccccc2n1Cc1cccc(Cl)c1)c1ccco1,-76*,-3%[7.34 µM],?,-7%[46.1 µM],?,-8%[7.34 µM]
CCOC(=O)CNC(=O)CSc1ncnc2c1cnn2-c1ccc(OC)cc1,50,.,0%,?,11µM*,-23%
CCc1ccc(/C=C2\SC(=S)N(CCC(=O)N3CCN(C)CC3)C2=O)cc1,-36,?,22%,.,.,10µM*
Cc1ccc(NS(=O)(=O)c2cc(NC(=O)c3ccc4c(c3)NC(=O)CS4)ccc2C)c(C)c1,?,i,?,?,10µM*,-12%
S=C(NCC1CCCO1)Nc1cccc(Cl)c1 (configuration not stated),?,-24%,52%,24%,7%,-14%
COc1cc(-c2cc(C(=O)Nc3ccc(S(N)(=O)=O)cc3)c3ccccc3n2)cc(OC)c1OC,17,1%,-14%,?,-40%[46.1 µM],10%
COc1ccc2[nH]c(=O)c(CN(CCN3CCCC3)C(=O)Nc3ccccc3Cl)cc2c1,-88*,.,-15%,-10%,-26%,-14%
CCOc1cc(/C=C(\C#N)C(=O)Nc2ccc(OC)cc2)ccc1OCc1cc(=O)n2nc(CC)sc2n1,7,1%,0%,0%[46.1 µM],5%[46.1 µM],2%
CCOC(=O)c1cccc(NC(=O)Nc2cc(OC)ccc2OC)c1,?,-26%,?,16µM*,?,?
CN1CCC(C2(O)c3ccccc3CCc3ccccc32)CC1,?,-3%,6%,-2%,18µM*,-8%
CCOc1ccccc1NC(=O)Cn1cc(C(=O)c2ccc(Cl)cc2)c(=O)c2ccc(C)nc21,8,-7%,-3%,16%[46.1 µM],.,-9%
COc1ccc(NC(=O)N2c3ccc(OC)cc3[C@@H](NC(=O)OCc3ccccc3)[C@H](C)[C@H]2c2ccccc2)cc1,3,.,.,.,.,.
COc1cc(C2C3=C(COC3=O)OC(C)(C)Oc3cc4c(cc32)OCO4)cc(OC)c1OC (configuration not stated),-80*,?,-6%,?,?,?
CCOc1ccc2nc(NC(=O)c3ccc(OC)c(S(=O)(=O)N4CCOCC4)c3)sc2c1,17,.,?,?,?,.
Cc1cccc2c(C(O)c3c[nH]c4c(C)cccc34)c[nH]c12,.,-11%,.,.,.,-11%
COc1ccc(-c2csc(Nc3ccc(Oc4ccccc4)cc3)n2)cc1,-65*,13%,?,.,.,-14%
Cc1nn(C)c(C)c1NC(=O)CCl,-70*,?,-7%,11µM*,3%[46.1 µM],?
O=C(Cc1ccc(F)cc1)NCCc1csc2nc(-c3ccc(Cl)cc3)nn12,-22,-11%,22%,-19%[46.1 µM],.,-19%
O=C(Nc1cccc(F)c1)N1CCc2nc(NCc3cccc(Oc4ccccc4)c3)ncc2C1,-78*,-6%,?,.,.,?
